Rows were chosen to be rich in hits. Some 14% of all compounds tested hit in one or more screens of this group.
Pf growth 96h – P. falciparum growth inhibition at 96 hour, primary screen for plastid delayed-death inhibitors. P. falciparum luciferase reporter growth, 96 h. Potency, µM (titrated, usually from 28.7 µM), for inactives: top-dose activity change, negative = inhibition, usual class: inhibitors. 320,000 tested, 6.9% active. AID 504834; note: potency is the fitted concentration of half-maximal effect
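Plates of compound plus infected erythrocytes (2% hematocrit, 0.05% parasitemia final) incubate 96 hours, 37 C, 5% CO2. Detection reagent added; reduced luminescence from the parasites' luciferase reporter flags inhibition.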
Marburg entry inh – Marburg virus entry inhibition | Marburg virus pseudotyped entry inhibition, cell reporter | Potency, µM (series often up to 37.8 µM), for inactives: at the highest dose activity change, negative = inhibition, hits mostly inhibitors | 300,000 tested, 1.8% active; calls by dose curve; tested in HEK293 cells; note: potency is the fitted concentration of half-maximal effect
HCV inhibitor – blocks hepatitis C virus | Huh7.5.1 HCVcc-Cre infection, luciferase reporter, 44 h | Potency, µM (top dose mostly 41.8 µM), for inactives: at the highest dose activity change, negative = inhibition, actives largely listed as inhibitors | 340,000 tested, 3.4% active; note: potency is the fitted concentration of half-maximal effect
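1,000 cells/well; 4 h culture; + compound; + HCVcc-Cre (~0.5 moi); 44 h; luciferase substrate, RT 15 min; read 15 sec.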
Lassa entry inh – blocks Lassa virus binding to or entry into cells | Lassa virus pseudotype entry inhibition, cell reporter | Potency, µM (top dose mostly 37.9 µM), for inactives: at the top dose activity change, negative = inhibition, hits mostly inhibitors | 300,000 tested, 1.2% active | AID 540256; calls by dose curve; tested in HEK293 cells; note: potency is the fitted concentration of half-maximal effect; nearly all actives have a fitted effect of over 50% in size
HCMV inh – blocks human cytomegalovirus replication; HFF cells, HCMV-luciferase reporter, 72 h; stronger effect = lower value; 410,000 tested, 4.5% active; activity change, negative = inhibition, % at 57.5 µM; AID 1259415; in the data active = activity change below about -60%; inconclusive = no clear call, values can overlap the other calls; inactive = above about -39%
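Human foreskin fibroblasts infected with luciferase-reporter HCMV at MOI 1 PFU/cell, compounds at two doses. Luciferase measured 72 h post infection; normalized to buffer-only basal and Salinomycin (10uM) controls.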
Pf growth 48h – P. falciparum growth inhibition at 48 hours (one generation); P. falciparum luciferase growth in erythrocytes, 48 h; 310,000 tested, 5.9% active; AID 504832; Potency, µM (series often up to 28.7 µM), inactives show at the top dose activity change, negative = inhibition, most hits filed as inhibitors; note: potency is the fitted concentration of half-maximal effect
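First compound was added to culture medium, then infected red cells at 0.1% parasitemia and 2% hematocrit (final). After incubation at 37 C under 5% CO2, luciferase detection reagent was dispensed and light output recorded.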
An asterisk follows results filed as active; i = inactive; ? = inconclusive; · = not tested or not shown; [ ] = remark or other dose. Unless noted, calls come from the whole dose curve; as a rule, active = well fitted inhibition curve with a large enough effect; inconclusive = small, poorly fitted or top-dose-only effect, or another doubt; inactive = no such curve, though single readings can be large or run the other way. % is set by controls: 0 for no effect and ±100 for the full control effect.

SMILES	Pf growth 96h	Marburg entry inh	HCV inhibitor	Lassa entry inh	HCMV inh	Pf growth 48h
O=C(NCCSCc1cccc(Cl)c1)C1CCN(S(=O)(=O)Cc2ccccc2)CC1	·	10%[46.1 µM]	·	16%[46.1 µM]	-1	·
CCOc1ccc(Br)cc1CNc1ccc2c(c1)OCCO2	-8%	?	11µM*	-8%	-65*	-21%
CCNC(=O)C(=O)NCC(c1cccs1)S(=O)(=O)c1ccc(C)cc1 (configuration not stated)	4.1µM*	·	4%	·	0	22%
O=C(CN1C(=O)NC(Cc2ccccc2)C1=O)Nc1ccccc1 (configuration not stated)	29%	18%	11%	9%	23	23%
COc1ccc(/C=C/C(=O)Nc2ccccc2C(=O)O)cc1	i	1.6µM*	5%	?	-3	120%
CC(C)n1cc(/C=N/NC(=O)COc2cccc3cccnc23)c2ccccc21	8.3µM*	10µM*	?	?	12	?
OC1(c2ccccc2)CCN(Cc2ccccc2)C2CCCCC21 (configuration not stated)	62%	8.9µM*	13%	?	-32	10µM*
O=C(NCCSCc1ccc(Cl)cc1Cl)c1ccc(CN2CCOCC2)cc1	?	?	11µM*	?	?	-13%
Cc1cc(O)c(C(C)C)cc1C1(c2cc(C(C)C)c(O)cc2C)OC(=O)c2ccccc21	1.2µM*	?	5.6µM*	?	-103*	2.1µM*
Cc1ccc2nc3sc(C(=O)Nc4ccc(N5CCOCC5)cc4)c(N)c3cc2c1	?	·	-24%	·	·	?
CC(C)(C)OC(=O)NCCCC[C@H](NC(=O)c1nc[nH]c1C(=O)N1CCN(c2ccccc2)CC1)C(=O)OC(C)(C)C	13µM*	·	?	·	21	12µM*
Cc1ccc(C)c(NC(=O)CN(C)S(=O)(=O)c2cccc3nsnc23)c1	·	-13%[46.1 µM]	·	5%[46.1 µM]	-15	·
Cc1ccc(C)c2nc3sc(C(=O)N4CCOCC4)c(N)c3cc12	16%	?	?	-16%[46.1 µM]	-39	2%
S=C(Nc1cccc(Cl)c1Cl)Nn1cnnc1	2.3µM*	4%	1%	3%	5	4%
C=CCn1c(O)c(N=NC(=S)Nc2cccc(OC)c2)c2ccccc21	?	?	?	?	-76*	3.7µM*
Cc1c(/C=N/NC(=O)c2ccc(O)cc2)c2ccccn2c1C(=O)c1ccc(F)cc1	?	?	?	11µM*	56	4.1µM*
CCN(CC)CCNC(=O)c1ccc(NC(=O)c2cccc(S(=O)(=O)N3CCc4ccccc43)c2)cc1	1µM*	8.9µM*	?	-4%	?	0.74µM*
CCC(CC)C(=O)Nc1ccc(C(=O)OCc2cc(=O)n3nc(C4CC4)sc3n2)cc1	·	·	·	?	-26	·
COc1cccc(C(=O)N2CCC(c3nc4ccccc4s3)CC2)c1	·	-28%[46.1 µM]	·	7%[46.1 µM]	-2	·
CN1CCc2c(sc(NC(=O)CS(=O)(=O)c3ccccc3)c2C(N)=O)C1	11%	-1%[46.1 µM]	10%	13%	-6	-2%
COc1ccccc1C1=NNC(=NCc2ccccc2)SC1	50%	?	-26%	12%	-60*	-28%
CN(C)c1ncnc2c1ncn2[C@H]1CN(Cc2ccc(-c3ccccc3)cc2)C[C@@H](CO)O1	·	·	·	·	-14	·
COc1cc(C(=O)NN=Cc2ccc(N(CCCl)CCCl)cc2)cc(OC)c1OC	·	?	?	?	-17	·
Cc1cc(C)cc(NC(=O)Cn2c(C)cc(C)c(C#N)c2=O)c1	·	·	·	9%[46.1 µM]	30	·
Cc1cc(=O)[nH]c(N2CCCC2)n1	12µM*	30%	-3%	14%	21	-4%
SMILES	Pf growth 96h	Marburg entry inh	HCV inhibitor	Lassa entry inh	HCMV inh	Pf growth 48h
COC(=O)CCC(NC(=O)c1cc(C)oc1C)C(=O)OC (configuration not stated)	10µM*	13%	13%	1%	?	12%
COC(=O)C(C)n1cnc2c(nnn2-c2ccccc2)c1=O (configuration not stated)	49%	·	5%	·	·	15%
Fc1ccc(CNc2nc(-c3ccccc3)cc(C(F)(F)F)n2)cc1	·	-16%[46.1 µM]	·	0%[46.1 µM]	-8	·
CN(C)CCCNCC(=O)Nc1ccc(Cl)cc1C(=O)c1ccccc1	-30%	11µM*	?	-19%[46.1 µM]	-4	3.7µM*
CC1C(C#N)=C(N)OC2=C1C(=O)CC(C)(C)C2 (configuration not stated)	13µM*	-2%	-1%	12%	25	·
COC(=O)c1ccccc1NC(=O)COC(=O)c1ccc(C)c(NC(=O)c2ccco2)c1	2.3µM*	?	?	?	-2	2.3µM*
COc1ccc(-c2nc3cc(NC(=O)CSc4ccc(C)cc4)ccc3o2)cc1	·	?	·	?	78	·
O=C1NC(=O)C(CCc2ccncc2)(CCc2ccccn2)C(=O)N1c1ccc(Br)cc1 (configuration not stated)	-22%	2%[46.1 µM]	-5%	?	-4	?
COc1ccc(-c2cc(C(=O)N3CCN(c4ncccn4)CC3)c3ccccc3n2)cc1OC	-39%	·	-21%	·	108	?
O=C(Cc1c[nH]c2ccccc12)Nc1nnc(C2CC2)s1	-7%	?	-1%	3.5µM*	-80*	-1%
c1cc2c(cc1CCNC1C3CC4CC(C3)CC1C4)OCO2 (configuration not stated)	?	?	?	-20%	65	?
CCn1c(COc2ccc3c(c2)CCCC3)nnc1SCC(=O)Nc1ccc(C(=O)OC)cc1	9.3µM*	-5%	10%	-2%	-5	-19%
CC1=CC(C)(C)NC(=S)N1c1ccc2ccccc2c1	?	-34%[46.1 µM]	?	-9%[46.1 µM]	?	·
Cc1cc(/C=N\NC(=O)COc2cccc3cccnc23)c(C)n1-c1ccc(Br)cc1	2.3µM*	-44%	?	-12%	?	5.9µM*
CCCCCn1c(=O)c(C(=O)NCc2ccccc2Cl)c(O)c2ccccc21	?	·	6%	·	-74*	7.4µM*
COCCCNC(=O)C1CCN(Cc2cc3ccccc3n2Cc2cccc(C)c2)CC1	·	·	·	-21%[46.1 µM]	-13	·
COc1c(OC)c(O)c2c(=O)c(O)c(-c3ccccc3)oc2c1OC	11%	·	-17%	·	-35	35%
CC(C)C(=O)N[C@@H]1c2ccccc2CC[C@@H]1OCc1ccccc1	·	·	2%	·	-82*	·
COC(=O)C1(C)NC(c2cccc(C)c2)C2C(=O)N(c3ccc(F)cc3)C(=O)C21 (configuration not stated)	3.7µM*	·	6%	·	-2	-4%
COc1ccc(-c2nc(C)c(C(C)=O)n2O)cc1	4.7µM*	0%	-6%	14%	94	10%
NC(Cc1ccc(O)cc1)C(=O)NN=Cc1ccc(N(CCCl)CCCl)cc1 (configuration not stated)	·	1.3µM*	?	4µM*	-17	·
